# According to the supplement of paper PMC9135407:
# “And” between values parts separate entries of the source, which are not always exact repeats. Equal values may be shown once. Where a name gives a salt, the structure may show the parent alone. The whole screen tested about 5,800 compounds, of which about 620 (11%) showed activity. The full list was thinned out, with actives kept by preference. Unmarked numbers belong to inactive results.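 Rule for the calls: active = score above a cut-off or among the top three wells of a plate; in these data no inactive exceeds 0.85.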
# Test system: primary human hepatic stellate cells (donor 1)
# Assay: scaled lipid accumulation score (0 = DMSO-like, 1 = nortriptyline-like); higher = stronger HSC inactivation (lipid re-accumulation), active = hit call of the paper
# Conditions: 48 h
# Description: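 Primary lipid accumulation screen in primary human hepatic stellate cell myofibroblasts (donor 1, passage 8) in 384-well plates. 100 nL of library compound was pin-transferred into 30 µL medium in duplicate, and cells were treated for 48 h. The 'Scaled' score combines distance from plate baseline, toxicity and reproducibility penalties, and is normalised to nortriptyline (positive) and DMSO (negative) controls on each plate. A hit is defined as scaled >0.85 or among the top 3 wells per plate.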
# [1] = library stock concentration: 1 mM
# [2] = library stock concentration: 10 mM
# [3] = library stock concentration: 9.7 mM
# [4] = library stock concentration: 80 uM
# [5] = library stock concentration: 400 uM
# [6] = library stock concentration: 2 mM
# [7] = library stock concentration: 3.33 mM
smiles,measurement,setting,value
CN[C@@H]1C[C@H]2O[C@@](C)([C@@H]1OC)n1c3ccccc3c3c4c(c5c6ccccc6n2c5c31)C(=O)NC4 [staurosporine],scaled lipid accumulation score,library stock concentration: 10.7 mM,0.643
CN[C@@H]1C[C@H]2O[C@@](C)([C@@H]1OC)n1c3ccccc3c3c4c(c5c6ccccc6n2c5c31)C(=O)NC4 [Staurosporine],scaled lipid accumulation score,[1],0.546 (active)
COC(=O)[C@@]1(O)C[C@H]2O[C@]1(C)n1c3ccccc3c3c4c(c5c6ccccc6n2c5c31)C(=O)NC4,scaled lipid accumulation score,library stock concentration: 1.1 mM,0.142
O=C(Cc1ccc(Cl)c(Cl)c1)N1CCCCC1CN1CCCC1 (stereo unspecified),scaled lipid accumulation score,[2],0.581 and 0.566
COC(=O)N1CCN(C(=O)Cc2ccc(Cl)c(Cl)c2)C(CN2CCCC2)C1 (stereo unspecified),scaled lipid accumulation score,[2],0.05
COC(=O)N1CCN(C(=O)Cc2ccc(Cl)c(Cl)c2)C(CN2CCCC2)C1.O=C(O)/C=C/C(=O)O (stereo unspecified),scaled lipid accumulation score,[2],0.902 (active)
CO[C@H]1CC=C2CCN3CCC4=C(CC(=O)OC4)[C@]23C1 [Dihydro-beta-erythroidine hydrobromide],scaled lipid accumulation score,[2],≤ -0.07
"COc1ccc2c(c1OC)C(=O)OC2C1c2cc3c(cc2CCN1C)OCO3 (single isomer, unassigned; (+)) [(+)-Hydrastine]",scaled lipid accumulation score,[2],≤ -0.07
CCCCC/C=C\C/C=C\C/C=C\C/C=C\CCCC(=O)Nc1cccc([N+](=O)[O-])c1 [Arachidonoyl m-Nitroaniline],scaled lipid accumulation score,[1],≤ 0
CN(C)C(=O)C(CCN1CCC(O)(c2ccc(Cl)cc2)CC1)(c1ccccc1)c1ccccc1.Cl [Loperamide hydrochloride],scaled lipid accumulation score,[2],1.46 (active)
CN(C)C(=O)C(CCN1CCC(O)(c2ccc(Cl)cc2)CC1)(c1ccccc1)c1ccccc1.Cl,scaled lipid accumulation score,[3],1.02 (active)
CCOC(=O)C1(c2ccccc2)CCN(CCC(C#N)(c2ccccc2)c2ccccc2)CC1,scaled lipid accumulation score,[2],≤ 0
O=C(N[C@H]1CN2CCC1CC2)c1cc2ccoc2cn1,scaled lipid accumulation score,[2],≤ -0.055
Cl[C@H]1[C@H](Cl)[C@@H](Cl)[C@@H](Cl)[C@H](Cl)[C@H]1Cl [Lindane],scaled lipid accumulation score,library stock concentration: 6.9 mM,≤ -0.001
same,scaled lipid accumulation score,[2],≤ 0
OC[C@@H](O)[C@H]1O[C@@H]2O[C@H](C(Cl)(Cl)Cl)O[C@@H]2[C@H]1O,scaled lipid accumulation score,[2],≤ 0
CN(C)NC(=O)CCC(=O)O [Daminozide],scaled lipid accumulation score,[4],≤ 0
same,scaled lipid accumulation score,[5],≤ 0
same,scaled lipid accumulation score,[6],≤ 0
same,scaled lipid accumulation score,[2],≤ 0
"CC[C@@H](C(=O)[C@@H](C)[C@@H](O)[C@H](C)[C@@H]1O[C@@H]([C@@H](CC)C(=O)O)CC[C@@H]1C)[C@H]1O[C@]2(C=C[C@@H](O)[C@]3(CC[C@@](C)([C@H]4CC[C@](O)(CC)[C@H](C)O4)O3)O2)[C@H](C)C[C@@H]1C [Salinomycin, sodium]",scaled lipid accumulation score,[2],0.422
Clc1ccc(C2=CCCC3CCC2N3)cn1 (stereo unspecified) [UB 165 fumarate],scaled lipid accumulation score,[2],0.039
NC1=NC(=O)C(c2ccccc2)O1 (stereo unspecified) [Pemoline],scaled lipid accumulation score,[2],≤ 0
C=C(C)[C@@H]1[C@H]2OC(=O)[C@@H]1[C@]1(O)C[C@H]3OC34C(=O)O[C@H]2[C@@]41C.CC(C)(O)[C@@H]1[C@H]2OC(=O)[C@@H]1[C@]1(O)C[C@H]3OC34C(=O)O[C@H]2[C@@]41C (stereo partly specified) [Picrotoxin],scaled lipid accumulation score,[2],≤ -0.055
O=C1C=C2C(=CCOC2O)O1 (stereo unspecified) [Patulin],scaled lipid accumulation score,[2],1.21 (active)
C[C@H](N)Cn1ccc2cc(F)c(Cl)cc21.O=C(O)/C=C/C(=O)O [Ro 60-0175 fumarate],scaled lipid accumulation score,[2],0.953 (active)
O=C[C@H](Cl)[C@@H](O)[C@H](O)[C@H](O)CO [2-Chloro-2-deoxy-D-glucose],scaled lipid accumulation score,[2],≤ -0.07
CCN1C[C@]2(COC)CC[C@H](O)[C@]34C1[C@@](O)([C@@H](OC)[C@H]23)[C@@]1(O)C[C@H](OC)[C@H]2C[C@@H]4[C@@H]1[C@H]2OC [Delsoline],scaled lipid accumulation score,,≤ 0
"CN(N=O)c1ccc(O)c(O)c1 [Me-3,4-dephostatin]",scaled lipid accumulation score,[2],≤ -0.055
Br.Br.N=C(NCc1ccc(Cl)cc1)SCCCc1c[nH]cn1 [Clobenpropit dihydrobromide],scaled lipid accumulation score,[2],1.53 (active)
N=C(NCc1ccc(Cl)cc1)SCCCc1c[nH]cn1 [Clobenpropit],scaled lipid accumulation score,[2],0.903 (active)
Clc1ccc(C2CC3CCC2N3)cn1 (stereo unspecified),scaled lipid accumulation score,library stock concentration: 24 mM,≤ -0.012
C1=C2CCCN[C@H]2[C@@H]2C[C@H]1[C@H]1CCCCN1C2 [Aloperine],scaled lipid accumulation score,[7],0.028
same,scaled lipid accumulation score,[2],0.068
COc1cc(C=Cc2ccc(OC)c(O)c2)cc(OC)c1,scaled lipid accumulation score,[1],0.176
Clc1ccc(N2CC3CCC(C2)N3)nn1,scaled lipid accumulation score,[2],≤ -0.07
"C[N+]1(C)[C@@H]2CC(OC(=O)[C@H](CO)c3ccccc3)C[C@H]1[C@@H]1O[C@@H]12 (single isomer, unassigned; (-)) [(-)-Scopolamine methyl nitrate]",scaled lipid accumulation score,[2],≤ 0
CC(=O)O[C@H]1CC[C@@]2(C)C(=CC[C@@H]3[C@@H]2CC[C@]2(C)C(=O)CC[C@@H]32)C1 [Prasterone acetate],scaled lipid accumulation score,[2],0.103
CCN(CC)CCO[C@H]1CC[C@@]2(C)C(=CC[C@@H]3[C@@H]2CC[C@]2(C)C(=O)CC[C@@H]32)C1.Cl,scaled lipid accumulation score,[2],1.39 (active)
CCN(CC)CCO[C@H]1CC[C@@]2(C)C(=CC[C@@H]3[C@@H]2CC[C@]2(C)C(=O)CC[C@@H]32)C1,scaled lipid accumulation score,[1],0.116
CC(=O)O[C@H]1CC[C@@]2(C)C(=CC[C@@H]3[C@@H]2CC[C@]2(C)C(=O)CC[C@@H]32)C1 [Dehydroisoandosterone 3-acetate],scaled lipid accumulation score,,≤ 0
CC(C)NC(C)Cc1ccc(I)cc1 (stereo unspecified) [Iofetamine hydrochloride],scaled lipid accumulation score,[2],0.757
COP(=S)(OC)Oc1ccc(SC)c(C)c1,scaled lipid accumulation score,[2],≤ 0
CO[C@H](C)[C@](O)(C(=O)OCC1=CCN2CC[C@H](O)[C@@H]12)C(C)C [Heliotrine],scaled lipid accumulation score,,≤ 0
CO/C1=C\C(C)=C\[C@@H](C)[C@@H](O)[C@@H](C)C/C(C)=C/C=C/[C@H](OC)[C@@H]([C@@H](C)[C@@H](O)[C@H](C)[C@@]2(O)C[C@@H](O)[C@H](C)[C@@H](C(C)C)O2)OC1=O [Bafilomycin A1],scaled lipid accumulation score,library stock concentration: 800 uM,1.08 (active)
CCCN(CCC)C1CCc2cccc(O)c2C1 (stereo unspecified),scaled lipid accumulation score,[2],≤ -0.07
CCCN(CCC)C1CCc2cccc(O)c2C1 (stereo unspecified) [8-Hydroxy-DPAT hydrobromide],scaled lipid accumulation score,[2],0.055
O=C(O)CCC(CP(=O)(O)O)C(=O)O (stereo unspecified) [PMPA (NAALADase inhibitor)],scaled lipid accumulation score,[2],≤ -0.006
CCCCC/C=C\C/C=C\C/C=C\C/C=C\CCCC(=O)NCCCC(=O)O [N-Arachidonoyl-.gamma.-Aminobutyric Acid],scaled lipid accumulation score,[1],0.032
CCN1C[C@]2(COC)CC[C@H](OC)[C@]34C5C[C@@H]6[C@@H](OC)C[C@@]7(OCO[C@@]7(C13)[C@@H](O)C24)C5[C@H]6OC (stereo partly specified) [Delcorine],scaled lipid accumulation score,,≤ 0
CN(C)C(=S)SSC(=S)N(C)C [Thiram] [listing 1 of 2 here],scaled lipid accumulation score,library stock concentration: 8.3 mM,0.965 (active)
CN(C)C(=S)SSC(=S)N(C)C [Thiram] [listing 2 of 2 here],scaled lipid accumulation score,[2],0.163
"Ic1ccccc1CNC1C2CCN(CC2)C1C(c1ccccc1)c1ccccc1 [L-703,606 oxalate salt hydrate]",scaled lipid accumulation score,[2],0.063
CN1CCC(c2ccc(F)cc2)C(COc2ccc3c(c2)OCO3)C1 (stereo unspecified),scaled lipid accumulation score,[3],0.664
CCCCCC(/C=C/C=O)OO (stereo unspecified) [4-hydroperoxy 2-Nonenal],scaled lipid accumulation score,[1],0.019
"COC(=O)[C@]1(O)C[C@@H]2O[C@@]1(C)n1c3ccccc3c3c4c(c5c6ccccc6n2c5c31)C(=O)NC4 [K-252a, Nocardiopsis sp.]",scaled lipid accumulation score,[7],0.362
O=C1NC(=O)c2c1c1c3ccccc3n3c1c1c2c2ccccc2n1[C@H]1CC[C@@H]3O1,scaled lipid accumulation score,[7],0.338
O=C1NC(=O)c2c1c1c3ccccc3n3c1c1c2c2ccccc2n1C1CCC3O1,scaled lipid accumulation score,[2],1.3 (active)
Cc1sc2c(c1C)C(c1ccc(Cl)cc1)=N[C@H](CC(=O)OC(C)(C)C)c1nnc(C)n1-2,scaled lipid accumulation score,[4],≤ 0
same,scaled lipid accumulation score,[5],≤ 0
same,scaled lipid accumulation score,[6],≤ 0
same,scaled lipid accumulation score,[2],≤ 0
CC[C@@]1(O)C[C@H](O[C@H]2C[C@H](N(C)C)[C@H](O)[C@H](C)O2)c2c(cc3c(c2O)C(=O)c2c(O)ccc(O)c2C3=O)[C@H]1C(=O)OC [Pyrromycin],scaled lipid accumulation score,[2],≤ 0
C[C@@H]1O[C@@H](O[C@H]2C[C@@H](O)[C@]3(CO)[C@H]4[C@H](O)C[C@]5(C)[C@@H](C6=CC(=O)OC6)CC[C@]5(O)[C@@H]4CC[C@]3(O)C2)[C@H](O)[C@H](O)[C@H]1O [Ouabain] [listing 1 of 2 here],scaled lipid accumulation score,library stock concentration: 8.6 mM,0.734
C[C@@H]1CC[C@@]2(OC1)O[C@H]1C[C@H]3[C@@H]4CC=C5C[C@@H](O[C@@H]6O[C@H](CO)[C@@H](O[C@@H]7O[C@@H](C)[C@H](O)[C@@H](O)[C@H]7O)[C@H](O)[C@H]6O[C@@H]6O[C@@H](C)[C@H](O)[C@@H](O)[C@H]6O)CC[C@]5(C)[C@H]4CC[C@]3(C)[C@H]1[C@@H]2C [Dioscin],scaled lipid accumulation score,[7],0.577
same,scaled lipid accumulation score,[2],0.255
C[C@@H]1O[C@@H](O[C@H]2C[C@@H](O)[C@]3(CO)C4C(CC[C@]3(O)C2)[C@@]2(O)CC[C@H](C3=CC(=O)OC3)[C@@]2(C)C[C@H]4O)[C@H](O)[C@H](O)[C@H]1O (stereo partly specified) [Ouabain],scaled lipid accumulation score,[2],0.993 (active)
C[C@@H]1O[C@@H](O[C@@H]2C[C@@H](O)[C@]3(CO)[C@H]4[C@H](O)C[C@]5(C)[C@@H](C6=CC(=O)OC6)CC[C@]5(O)[C@@H]4CC[C@]3(O)C2)[C@H](O)[C@H](O)[C@H]1O [Ouabain],scaled lipid accumulation score,[2],1 (active)
C[C@@H]1O[C@@H](O[C@@H]2C=C3CC[C@@H]4[C@H](CC[C@]5(C)[C@@H](c6ccc(=O)oc6)CC[C@]45O)[C@@]3(C)CC2)[C@H](O)[C@H](O)[C@H]1O [Proscillaridin A],scaled lipid accumulation score,,0.768
C[C@@H]1O[C@@H](O[C@H]2C[C@@H](O)[C@]3(CO)[C@H]4[C@H](O)C[C@]5(C)[C@@H](C6=CC(=O)OC6)CC[C@]5(O)[C@@H]4CC[C@]3(O)C2)[C@H](O)[C@H](O)[C@H]1O [Ouabain] [listing 2 of 2 here],scaled lipid accumulation score,[2],1.13 (active)
C[C@@H]1O[C@@H](O[C@H]2C[C@@H](O)[C@]3(CO)[C@@H]4C(CC[C@]3(O)C2)[C@@]2(O)CC[C@H](C3COC(=O)C3)[C@@]2(C)C[C@H]4O)[C@H](O)[C@H](O)[C@H]1O (stereo partly specified) [Dihydroouabain],scaled lipid accumulation score,[2],0.964 (active)
